Sm TGR inh = qHTS Assay for the Inhibitors of Schistosoma Mansoni Peroxiredoxins; purified TGR, DTNB reduction, TNB absorbance 405 nm; Potency, µM (top dose mostly 114 µM), inactives show at the top dose activity change, negative = inhibition, actives largely listed as inhibitors; 360,000 tested, 3% active; also: potency is read from the fitted curve at half-maximal effect; % is scaled to controls: 0 for no effect and ±100 for the full control effect; nearly all actives have a fitted effect of over 60% in size
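TGR 20 nM + NADPH 100 uM (dispensed conc.), cpd preinc 15 min RT; start with NADPH (500 uM addition) then DTNB (15 mM addition). Kinetic TNB absorbance, 405 nm filter. Four-parameter Hill fit across titration.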
SARS PLP yeast = qHTS of Yeast-based Assay for SARS-CoV PLP; S. cerevisiae expressing SARS-CoV PLpro, growth rescue; Potency, µM (series often up to 32.9 µM), for the others: at the highest dose activity, positive = growth rescue, actives largely listed as activators; 330,000 tested, 0.19% active; calls by dose curve; also: potency is read from the fitted curve at half-maximal effect; 0% is about no effect; nearly all actives have a fitted effect of over 55% in size
Pf growth 96h = Primary qHTS for delayed death inhibitors of the malarial parasite plastid, 96 hour incubation; P. falciparum luciferase reporter growth, 96 h; Potency, µM (highest dose often 28.7 µM), for inactives: at the highest dose activity change, negative = inhibition, actives largely listed as inhibitors; 320,000 tested, 6.9% active; also: potency is read from the fitted curve at half-maximal effect; % is scaled to controls: 0 for no effect and ±100 for the full control effect
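Plates of compound plus infected erythrocytes (2% hematocrit, 0.05% parasitemia final) incubate 96 hours, 37 C, 5% CO2. Detection reagent added; reduced luminescence from the parasites' luciferase reporter flags inhibition.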
Pf growth 48h = Primary qHTS for delayed death inhibitors of the malarial parasite plastid, 48 hour incubation; 310,000 tested, 5.9% active; Potency, µM (series often up to 28.7 µM), without a hit: top-dose activity change, negative = inhibition, usual class: inhibitors; P. falciparum luciferase growth in erythrocytes, 48 h; also: potency is read from the fitted curve at half-maximal effect; % is scaled to controls: 0 for no effect and ±100 for the full control effect
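Parasite viability was followed by luminescence of a genomically integrated firefly luciferase. Cultures held 0.1% parasitemia at 2% hematocrit (final), incubated under 5% CO2 at 37 C.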
HCMV inh = qHTS Assay for inhibitors of the human cytomegalovirus (HCMV) | activity change, negative = inhibition, % at 57.5 µM | HFF cells, HCMV-luciferase reporter, 72 h; stronger effect = lower value | AID 1259415, 2018 | 410,000 tested, 4.5% active; in the data active = activity change below about -60%; inconclusive = no clear call, values can overlap the other calls; inactive = above about -39%; also: % is scaled to controls: 0 for no effect and ±100 for the full control effect
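Human foreskin fibroblasts infected with luciferase-reporter HCMV at MOI 1 PFU/cell, compounds at two doses. Luciferase measured 72 h post infection; normalized to buffer-only basal and Salinomycin (10uM) controls.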
HCV inhibitor = qHTS Assay for Inhibitors of Hepatitis C Virus (HCV) | Potency, µM (titrated, usually from 41.8 µM), inactives show top-dose activity change, negative = inhibition, actives largely listed as inhibitors | 340,000 tested, 3.4% active | AID 651820, 2012 | Huh7.5.1 HCVcc-Cre infection, luciferase reporter, 44 h; also: potency is read from the fitted curve at half-maximal effect; % is scaled to controls: 0 for no effect and ±100 for the full control effect
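Antiviral activity was scored by luciferase reporter output from cells infected with HCVcc-Cre (~0.5 moi) in presence of compound, 44 h infection period, cells seeded 1,000/well 4 h prior.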
An asterisk follows results filed as active; ? = inconclusive; . = not tested or not shown; [ ] = another dose, or the depositor's remark. A selection: hits, their analogues and other compounds. The true share with any hit is near 15%. Unless noted, calls follow the shape of the dose curve; as a rule, active = well fitted curve in the direction sought with a large enough effect; inconclusive = small, poorly fitted or top-dose-only effect, or another doubt; inactive = no such curve, though single readings can be large; an effect the other way counts as inactive or inconclusive.

SMILES	Sm TGR inh	SARS PLP yeast	Pf growth 96h	Pf growth 48h	HCMV inh	HCV inhibitor
CCOc1ccc(C(C)NC(=S)NC2CCCCC2)cc1 (configuration not stated)	0.9%	-0.6%	?	?	?	?
CCOc1ccc(S(=O)(=O)N(CC(=O)N/N=C/c2cccs2)c2ccc(C)cc2)cc1	0.5%	0.8%	?	13.1µM*	-11.2	?
Cc1ccc(CNC(=O)c2ccc3c(c2)CCN3S(=O)(=O)c2ccc(Br)cc2)cc1	4.5%	.	.	.	-0.4	.
O=C(Nc1ccc([N+](=O)[O-])cc1Cl)c1cccc([N+](=O)[O-])c1	.	.	.	.	1.0	.
N#CCCn1cc(/C=N/O)c(-c2ccccc2)n1	0.0%	26.5%	-21.2%	.	-7.9	10.4%
O=C(Nc1ccc(O)c(-c2nc3ccccc3o2)c1)C1(c2ccccc2)CCCC1	0.0%	-0.5%	29.5%	14.7µM*	-9.3	?
CCNC(=O)[C@@H]1[C@@H](CO)[C@@H]2Cn3c(cccc3=O)[C@@H]2N1Cc1cccc(F)c1	.	.	.	.	16.8	.
CC1CCC2(CC1)NC(=O)N(CC(=O)N1CCOCC1)C2=O (configuration not stated)	.	-1.1%	.	.	-0.8	0.4%
O=c1[nH]c(CN2CCCC2)nc2sc3c(c12)CCC3	-24.9%	-0.1%	-33.3%[5.75 µM]	-11.2%	-0.4	3.7%
COc1ccc(C)cc1Nc1n[n+](C)c(-c2ccc(O)cc2O)s1	?	-6.0%	?	?	-6.0	9.7%
COc1ccc(C2=NN(C(=O)CCC(=O)O)C(c3ccc(OC)c(OC)c3)C2)cc1 (configuration not stated)	22.4µM*	-0.5%	11.7µM*	-0.6%	-102.5*	12.7%
CCOC(=O)Nc1ccc(Oc2ccccc2)cc1	18.2%	-12.1%	?	14.4%	49.5	-8.9%
CCOc1ccc(NC(=O)N(CCN2CCOCC2)Cc2ccc3c(c2)CCCN3CC)cc1	-17.7%	-4.7%	73.4%	?	51.6	7.2%
CCOC(=O)NC1c2ccccc2Oc2ccccc21	16.2%	-0.1%	?	-10.1%	-26.2	16.9%
COc1ccc(/C=C/C(=O)OCC(=O)Nc2ccc(N3CCOCC3)cc2)cc1OC	0.3%	1.2%	-0.2%	35.9%	-0.8	-16.1%
Cc1ccc(-c2noc(C3CCCN(C(=O)c4ccc(F)cc4F)C3)n2)cc1 (configuration not stated)	4.2%	-10.4%	?	-23.7%	-36.7	?
Cc1ccc(S(=O)(=O)N2CCC(=O)N([C@H](COCc3cccc(Cl)c3)C(C)C)CC2)cc1	.	.	.	.	-11.1	.
Cc1ccc(C2=NN(S(C)(=O)=O)C(c3cccs3)C2)cc1 (configuration not stated)	-20.6%	0.6%	211.4%	294.4%	52.3	-9.4%
CCN1CCc2c(sc(NC(=O)c3ccc(S(=O)(=O)N4CCCC4)cc3)c2C(=O)NC)C1	-9.4%	-6.0%	14.7µM*	10.4µM*	-17.0	-14.3%
COc1cc(-c2ccccc2)[nH]c(=S)n1	6.8%	9.7%	7.38µM*	35.0%	-6.4	-1.5%
O=C1CC(Sc2nnnn2C2CCCCC2)C(=O)N1c1ccccc1 (configuration not stated)	3.16µM*	-87.2%	34.1%	9.2%	-69.2*	?
COc1ccc(/C=C/C(=O)Nc2ccc3nc4n(c(=O)c3c2)CCCC4)cc1OC	0.2%	-5.8%	?	?	-34.2	-27.9%
CCCNC(=O)c1ccc(N2CCC3(CC2)CC(c2cccc(Br)c2)=NO3)c(NC(=O)c2cccc(OC)c2)c1	3.9%	-1.8%	8.28µM*	?	0.0	?
COc1ccc(C)cc1Nc1n[n+](-c2ccccc2)c(-c2ccc(N(C)C)cc2)s1	-7.3%	-6.8%	2.08µM*	2.62µM*	-26.6	-25.5%
COc1ccc(C(=O)CCNc2cccc(Cl)c2)cc1	44.7µM*	-2.0%	?	116.7%	77.2	-2.6%
SMILES	Sm TGR inh	SARS PLP yeast	Pf growth 96h	Pf growth 48h	HCMV inh	HCV inhibitor
CCOC(=O)/C=C/c1cccc(OC)c1O	.	.	.	.	172.4	.
CCCCn1c(N)c(N(CC(C)C)C(=O)C2=NN(c3ccccc3)C(=O)CC2)c(=O)[nH]c1=O	89.1µM*	0.1%	-11.2%	?	-2.6	32.3%
CC(C)(C)NNC(=S)Nc1cccc(F)c1	-21.7%	0.5%	8.28µM*	10.4µM*	13.2	?
Cc1cc(-c2ccc(C)c(S(=O)(=O)NCc3ccc(Br)cc3)c2)on1	-1.1%	-11.1%	-2.8%	2.2%	-64.2*	?
O=[N+]([O-])c1ccc(NN=Cc2ccc(O)cc2O)nc1	.	.	.	.	-97.6*	?
COc1ccc(NC(=O)c2[nH]c(C)c(C(C)=O)c2C)cc1S(=O)(=O)N1CCOCC1	6.1%	-22.0%	-0.1%	3.8%	161.0	?
COc1ccc(CC(=O)n2[nH]c(=O)c3ccccc3c2=O)cc1OC	5.4%	0.0%	-4.3%	-2.4%	20.3	-0.1%
CCCNC(=O)OC[C@H]1O[C@H](CCO/N=C(\C)CCN2CCc3nc(-c4ccccc4)c(-c4ccccc4)cc3C2)C=C[C@@H]1Oc1ccc(OC)cc1	-22.4%	-7.5%	4.65µM*	5.86µM*	.	-0.1%[8.37 µM]
Cc1cc(SCC(=O)c2cccs2)nc2ccccc12	-9.0%	-4.5%	-7.1%	26.6%	52.4	10µM*
Cc1cccc2cc(C(c3nnnn3Cc3ccccc3)N3CCN(C)CC3)c(=O)[nH]c12 (configuration not stated)	4.6%	-1.2%	?	-24.8%	.	10.0%
CCOC(=O)c1cc(S(=O)(=O)N2CCN(c3ccccc3F)CC2)[nH]n1	3.6%	.	.	.	-11.5	.
CC1(C(=O)NS(=O)(=O)c2ccccc2Cl)CCN1C(=O)c1cccc2ccccc12 (configuration not stated)	.	.	.	.	15.0	.
CC[C@@H](C)C(NC(=O)OC(C)(C)C)c1cn([C@@H](Cc2ccc(O)cc2)C(=O)N2CCN(C(=O)OC(C)(C)C)CC2)nn1 (some centres not stated)	22.7%	-0.1%	8.28µM*	11.0%	-30.4	12.6%
CCC(CO)Oc1cc(NCc2ccc(OC)cc2)c2ncn(C(C)C)c2c1 (configuration not stated)	-11.9%	-16.5%	?	14.7µM*	16.5	?
CCCN(CC(=O)Nc1ccccc1OC)C(=O)c1ccc(COc2ccccc2)o1	-20.9%	1.2%	?	14.7µM*	-27.3	?
CCCn1c(C2CCCN2c2nc(-c3cccc(Br)c3)cs2)nc2ccccc21 (configuration not stated)	5.7%	17.4%	1.85µM*	?	?	?

From PubChem
